Compounds with a hit are over-represented: about 1.3% of the library has one in this group of screens.
FEN1 inh: human FEN1 inhibition; Potency, µM (top dose mostly 114 µM), usual class: inhibitors; P39748; AID 588795; Recombinant FEN1 flap cleavage, fluorescence, 15 min; 0.35% of 390,000 active; note: nearly all actives have a fitted effect of over 65% in size
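With each library titrated from low to high concentration, compounds met 10 nM FEN1 for 15 min at room temperature before 50 nM substrate was added; readings at 0 and 15 min fed four-parameter Hill curve fits.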
Glioma ERSR ind: inducers of ER stress response in human glioma cells; U87-MG GRP78 promoter luciferase reporter, 16 h; Potency, µM, usual class: activators; 0.02% of 420,000 active; note: series mostly up to about 76 µM; nearly all actives have a fitted effect of over 35% in size
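Stably transfected U87-MG human glioma cells carrying a GRP78-based luminescent sensor were seeded at 1000 cells/well, pin-dosed with compounds and incubated 16 h. Luciferase reagent was then added, and end-point luminescence was read after 10 min at room temperature.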
PGK inhibitor: blocks T. brucei phosphoglycerate kinase; Potency, µM (highest dose often 57.5 µM), actives largely listed as inhibitors; PGK/GAPDH coupled, Kinase-Glo luminescence, 60 min; 0.043% of 380,000 active; P07378; note: nearly all actives have a fitted effect of over 60% in size
Target sequence (P07378 whole entry, looked up): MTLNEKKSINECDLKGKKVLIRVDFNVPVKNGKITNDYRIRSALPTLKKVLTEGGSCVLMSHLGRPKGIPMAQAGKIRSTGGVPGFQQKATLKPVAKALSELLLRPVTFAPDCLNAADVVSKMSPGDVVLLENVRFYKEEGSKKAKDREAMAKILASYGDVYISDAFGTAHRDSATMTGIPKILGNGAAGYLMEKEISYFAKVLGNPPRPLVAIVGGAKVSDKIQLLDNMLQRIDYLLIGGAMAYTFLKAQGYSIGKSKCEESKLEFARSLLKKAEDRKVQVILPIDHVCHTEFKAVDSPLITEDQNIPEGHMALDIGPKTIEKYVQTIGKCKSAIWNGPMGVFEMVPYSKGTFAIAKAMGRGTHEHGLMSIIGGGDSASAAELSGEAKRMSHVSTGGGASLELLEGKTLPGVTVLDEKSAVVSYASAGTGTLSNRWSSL
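Recombinant glycosomal PGK reaction used 1,3-bisphosphoglycerate generated in-well by GAPDH (100nM final) in 100mM TEA pH 7.6, 5mM MgCl2, 0.01% Tween-20. After 60 minutes at room temperature, ATP was read by Kinase-Glo Plus luminescence end-point.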
PI5P4K alpha inh: blocks human PI5P4K alpha kinase activity. max response, %. AID 652105. 1.2% of 330,000 active. P48426. PI5P4Kalpha enzyme, ADP-Glo luminescence, 60 min; stronger effect = lower value; active = max response of -50% or lower; inconclusive = between -30% and -50%; inactive = -30% or higher; note: value at the top dose of about 77 µM
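ADP-Glo luminescence end-point after a 60 min room-temperature kinase reaction. PI5P4Kalpha and substrate in HEPES pH 7.4 buffer with EGTA, 0.1% CHAPS and 5% DMSO; ATP at 5 microM final.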
WRN helicase inh: blocks human WRN helicase; WRN helicase unwinding, fluorescent forked duplex, kinetic; Potency, µM (series often up to 114 µM), actives largely listed as inhibitors; 0.46% of 360,000 active; AID 651768; note: nearly all actives have a fitted effect of over 55% in size
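Primary qHTS, 1536-well format. 20 nM WRN + compound, 15 min RT; start with 100 nM forked fluorophore/quencher duplex, 2 mM ATP (final); kinetic read ex 525/em 598 nm.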
Pin1 inh: human Pin1 inhibition; Q13526; Pin1 FP peptide displacement, HiFluor488, 10 min; Potency, µM (top dose mostly 115 µM), hits mostly inhibitors; 0.009% of 390,000 active; AID 504891; active = well fitted inhibition curve with a large enough effect in the polarisation, with a control signal flat, not every such curve was filed as active; inconclusive = small, poorly fitted or top-dose-only effect, or effect the other way, or a change in a side signal; inactive = no such curve, though single readings can be large or run the other way; the % refers to the polarisation
Target sequence (Q13526 whole entry, looked up): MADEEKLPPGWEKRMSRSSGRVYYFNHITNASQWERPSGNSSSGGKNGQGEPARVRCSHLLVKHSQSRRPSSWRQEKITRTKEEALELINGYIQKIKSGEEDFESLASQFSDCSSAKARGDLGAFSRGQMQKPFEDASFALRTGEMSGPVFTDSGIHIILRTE
Of the large screens only hits and unclear results are named; the others gave an inactive call; ! = not active in a repeat. Unless noted, calls come from the whole dose curve; as a rule, active = well fitted curve in the direction sought with a large enough effect; inconclusive = small, poorly fitted or top-dose-only effect, or another doubt; inactive = no such curve, though single readings can be large; an effect the other way counts as inactive or inconclusive.

O=C(O)c1ccccc1NS(=O)(=O)c1cccc(-n2sc3ccccc3c2=O)c1	FEN1 inh 89.1µM, PI5P4K alpha inh -96.7, WRN helicase inh 11.2µM
C#CCOCCOCCOCCNc1nc(N2CCN(C(=O)[C@H]([C@@H](C)CC)n3cc(CCC(=O)O)nn3)CC2)nc(N2CCN(C(=O)[C@H](CCCCN)n3cc(CCC(=O)O)nn3)CC2)n1	none
N#CC1=C(N)Oc2cc(O)c(Cl)cc2C1c1cccnc1 (stereo not given)	PI5P4K alpha inh -52, Pin1 inh inconclusive
CCOC1=C2CN(S(=O)(=O)c3ccc(C)cc3)[C@H](c3cccc4ccccc34)C[C@H]2C(C#N)(C#N)C(C#N)(C#N)C1	PI5P4K alpha inh inconclusive (no result: FEN1 inh, PGK inhibitor, Pin1 inh)
COc1ccc(NC(=O)c2cc(-c3ccc(C)o3)nc3ccccc23)cc1OC	PI5P4K alpha inh -53, Pin1 inh inconclusive
C#CCOCCOCCOCCNc1nc(N2CCN(C(=O)CCCCCCCCCCNC(=O)[C@@H](CCC(=O)O)n3cc(CCCCCN)nn3)CC2)nc(N2CCN(C(=O)CCCCCCCCCCNC(=O)[C@H](CCCCN)n3cc(C[C@@H](C)CC)nn3)CC2)n1	FEN1 inh inconclusive, PI5P4K alpha inh -53.4
COCC(=O)Nc1cc(C(=O)NC2Cc3ccccc3C2)cc2nc(-c3cccnc3)n(C)c12	none (no result: FEN1 inh, PGK inhibitor, PI5P4K alpha inh, WRN helicase inh, Pin1 inh)
CCOC1=C/C(=C/c2c(N)n3nc(-c4ccccc4)sc3nc2=O)C=CC1=O	PI5P4K alpha inh -83.4, WRN helicase inh inconclusive, Pin1 inh inconclusive
Cc1ccc2nc(N3C(=O)C(O)=C(C(=O)c4ccco4)C3c3ccc(C)o3)sc2c1 (stereo not given)	PI5P4K alpha inh -52, WRN helicase inh inconclusive, Pin1 inh inconclusive
Cc1cccc(C)c1NC(=O)c1c(O)c2ccccc2[nH]c1=O	none
O=C(NNc1nc2c(F)cccc2s1)c1cc(=O)c2ccccc2o1	PI5P4K alpha inh -51
C#CCOCCOCCOCCNc1nc(N2CCN(C(=O)CCCCCCCCCCNC(=O)[C@H](CCCCN)n3cc(CCO)nn3)CC2)nc(N2CCN(C(=O)CCCCCCCCCCNC(=O)[C@H](CCCCN)n3cc(CCCC(=O)O)nn3)CC2)n1	PI5P4K alpha inh inconclusive
O=C(CSc1nnc(CNc2cccc(C(F)(F)F)c2)n1Cc1ccco1)NCc1ccco1	none
CS(=O)(=O)C1=NSC2=NC(=O)/C(=C\c3cccn3-c3ccc(Cl)cc3)C(=N)N21	PGK inhibitor inconclusive, PI5P4K alpha inh -81.2
Cc1nnc(N/N=C/c2ccc(O)c([N+](=O)[O-])c2)[nH]c1=O	none
C=CCn1c(SCc2cc([N+](=O)[O-])cc3c2OCOC3)nc2cc(C(=O)O)ccc2c1=O	PI5P4K alpha inh -74
CCOC(=O)c1sc(N2C(=O)C(O)=C(C(=O)c3ccco3)C2c2cccc([N+](=O)[O-])c2)nc1C (stereo not given)	PI5P4K alpha inh -68
Nc1c(C=C2C=CC(=O)C=C2)c(=O)nc2sc(CC(=O)N3CCCC3)nn12	none
N=c1c2c(ccn1-c1ccccc1)Oc1ccc3ccccc3c1C2c1ccccc1 (stereo not given)	none (no result: FEN1 inh, Glioma ERSR ind, PGK inhibitor, PI5P4K alpha inh, WRN helicase inh)
O=C(c1ccc2c(c1)OCO2)N1CCOc2ccc(CN3CCC(Oc4cccnc4)CC3)cc2C1	none (no result: FEN1 inh, PGK inhibitor, PI5P4K alpha inh, WRN helicase inh, Pin1 inh)
COc1cc(/C=N/NC(=O)c2cc(-c3ccco3)nc3ccccc23)cc(OC)c1O	PI5P4K alpha inh inconclusive, Pin1 inh inconclusive
Cc1cc(C)c2nc(N3C(=O)C(O)=C(C(=O)c4ccco4)C3c3cccc(O)c3)sc2c1 (stereo not given)	PI5P4K alpha inh -60
COC(=O)c1ccc(CN2CCC3(CCC(CNC(=O)c4ccco4)O3)CC2)cc1 (stereo not given)	none (no result: FEN1 inh, PGK inhibitor, PI5P4K alpha inh, WRN helicase inh, Pin1 inh)
O=C(O)CSc1nnc(CNc2cccc(C(F)(F)F)c2)n1Cc1ccco1	PI5P4K alpha inh -71
CCC(=O)N1CCc2cc(Br)cc(S(=O)(=O)N3CCCC(C(=O)NCc4ccccc4)C3)c21 (stereo not given)	FEN1 inh 79µM, Pin1 inh inconclusive (no result: PI5P4K alpha inh, WRN helicase inh)
Cc1ccc(S(=O)(=O)N(C)C)cc1NC(=O)c1cc(-c2ccco2)nc2ccccc12	PI5P4K alpha inh -56, WRN helicase inh inconclusive
N#C/C(=C\c1ccc(O)c(O)c1)C(=O)N1CCc2ccccc21	FEN1 inh inconclusive, WRN helicase inh 17.8µM
CCOc1cccc(C=NNc2ccc(S(=O)(=O)Nc3ccccc3C(=O)O)cc2[N+](=O)[O-])c1O	PI5P4K alpha inh inconclusive, Pin1 inh inconclusive
Oc1c(Cl)cc(CN2CCOCC2)c2cccnc12	FEN1 inh inconclusive
CCCC(=O)NC(=S)Nc1sc2c(c1C(N)=O)CCC2	PI5P4K alpha inh inconclusive
Nc1nnc(CC(=O)N/N=C/c2ccc(-c3ccccc3Cl)o2)s1	PI5P4K alpha inh -53
CCOC1=C2[C@H](c3ccccc3)N(S(=O)(=O)c3ccc(C)cc3)C(C(C)(C)C)[C@H]2C(C#N)(C#N)C(C#N)(C#N)C1 (stereo not given in full)	PI5P4K alpha inh -50.3 (no result: FEN1 inh, PGK inhibitor, Pin1 inh)
O=C(O)c1cc(N/N=C/c2ccc(N3CCOCC3)s2)ccc1Cl	FEN1 inh inconclusive, PI5P4K alpha inh -56, WRN helicase inh inconclusive, Pin1 inh inconclusive
O=S(=O)(c1ccc(Br)cc1)c1nnn2c1nc(NCCc1ccccc1)c1sccc12	none (no result: PI5P4K alpha inh, WRN helicase inh)
OCC1(O)OC[C@@H](O)[C@H](O)[C@@H]1O (stereo not given in full)	none (no result: FEN1 inh, PGK inhibitor, PI5P4K alpha inh, WRN helicase inh, Pin1 inh)
CCOC(=O)c1[nH]c2c(c1C)C(=O)CC(c1ccco1)C2 (stereo not given)	FEN1 inh inconclusive, PI5P4K alpha inh -68, WRN helicase inh inconclusive, Pin1 inh inconclusive
COc1ccccc1C(=O)N[C@@H]1c2ccccc2C2(CCN(Cc3c(O)cccc3OC)CC2)[C@H]1O	none (no result: FEN1 inh, PGK inhibitor, PI5P4K alpha inh, WRN helicase inh, Pin1 inh)
